This passage reports binding signal results from article PMC7862700, “An all-to-all approach to the identification of sequence-specific readers for epigenetic DNA modifications on cytosine”.

What all share (test): DAPPL (digital affinity profiling via proximity ligation, sequencing); 10 mM Tris-HCl pH 7.5, 50 mM NaCl, 1 mM DTT, 4% glycerol, room temperature, 30 min; GST-TFs on glutathione beads, 16-mer random dsDNA library, 0.1% formaldehyde crosslink after washing; high values mean tight binding
Test [1] has as its target T1, FLI1 (Homo sapiens, UniProt Q01543 1-452).
T1 sequence: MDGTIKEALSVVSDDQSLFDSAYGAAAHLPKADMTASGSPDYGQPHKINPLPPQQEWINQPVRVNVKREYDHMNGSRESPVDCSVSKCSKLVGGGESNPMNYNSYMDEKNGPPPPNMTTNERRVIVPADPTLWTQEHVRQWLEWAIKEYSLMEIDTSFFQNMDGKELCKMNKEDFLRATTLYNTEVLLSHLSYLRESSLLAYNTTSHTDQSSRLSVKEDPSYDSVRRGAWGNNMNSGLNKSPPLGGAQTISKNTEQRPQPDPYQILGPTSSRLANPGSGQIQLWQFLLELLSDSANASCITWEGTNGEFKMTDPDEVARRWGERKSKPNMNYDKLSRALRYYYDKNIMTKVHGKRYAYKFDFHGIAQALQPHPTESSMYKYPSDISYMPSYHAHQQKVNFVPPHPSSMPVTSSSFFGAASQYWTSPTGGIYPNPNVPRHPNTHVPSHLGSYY
As to conditions: protein: recombinant; tags: N-terminal GST; dsDNA, one strand shown. The essentials: (§1)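 Beads coated with glutathione captured GST-fused human transcription factors that had been expressed in yeast, and the factors were then given DNA barcodes and pooled with a tag-only sample. The pools were incubated with 200 nmole of a random double-stranded 16-mer DNA library in Tris/NaCl/DTT/glycerol buffer for 30 min at room temperature, washed, crosslinked with 0.1% formaldehyde and proximity-ligated with BsaI/T4 ligase at 37 °C for 1 h. PCR amplification and Illumina NextSeq500 sequencing came last. Binding signal is each hexamer's read frequency for a factor divided by its frequency for the tag-only sample.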

The target in test [2] is T2, GABPA (Homo sapiens, UniProt Q06546 1-454).
T2 sequence: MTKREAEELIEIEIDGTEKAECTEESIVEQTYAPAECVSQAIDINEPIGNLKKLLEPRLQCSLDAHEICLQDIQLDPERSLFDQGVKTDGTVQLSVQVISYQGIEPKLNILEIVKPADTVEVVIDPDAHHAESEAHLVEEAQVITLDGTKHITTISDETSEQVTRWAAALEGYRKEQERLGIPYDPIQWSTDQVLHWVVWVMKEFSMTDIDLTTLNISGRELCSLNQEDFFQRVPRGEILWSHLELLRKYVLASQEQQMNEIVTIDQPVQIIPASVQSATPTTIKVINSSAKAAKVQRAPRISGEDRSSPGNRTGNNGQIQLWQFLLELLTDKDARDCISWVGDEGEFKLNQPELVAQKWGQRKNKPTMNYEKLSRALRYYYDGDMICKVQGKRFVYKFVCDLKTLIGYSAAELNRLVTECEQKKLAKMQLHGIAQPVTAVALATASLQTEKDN
As to conditions: protein: recombinant; tags: N-terminal GST; dsDNA, one strand shown. The essentials: as §1

Test [3] deals with ELF1 (Homo sapiens, UniProt P32519 1-619). As to conditions: protein: recombinant; tags: N-terminal GST; dsDNA, one strand shown. In a few lines: as §1
Test [4] concerns the target T3, EHF (Homo sapiens, UniProt Q9NZC4 1-300).
T3 sequence: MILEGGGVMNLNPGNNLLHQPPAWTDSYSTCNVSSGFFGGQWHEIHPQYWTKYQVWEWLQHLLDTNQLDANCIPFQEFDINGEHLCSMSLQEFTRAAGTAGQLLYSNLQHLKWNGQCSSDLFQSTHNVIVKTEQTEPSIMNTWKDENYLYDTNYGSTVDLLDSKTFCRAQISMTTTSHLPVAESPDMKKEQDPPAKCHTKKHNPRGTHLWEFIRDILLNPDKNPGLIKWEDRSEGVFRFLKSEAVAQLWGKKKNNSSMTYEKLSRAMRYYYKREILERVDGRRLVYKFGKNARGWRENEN
As to conditions: protein: recombinant; tags: N-terminal GST; dsDNA, one strand shown. In a few lines:
as §1

Test [5] deals with SPIB (Homo sapiens, UniProt Q01892 1-262). As to conditions: protein: recombinant; tags: N-terminal GST; dsDNA, one strand shown. In a few lines: as §1
Test [6] has as its target T4, ELK3 (Homo sapiens, UniProt P41970 1-407).
T4 sequence: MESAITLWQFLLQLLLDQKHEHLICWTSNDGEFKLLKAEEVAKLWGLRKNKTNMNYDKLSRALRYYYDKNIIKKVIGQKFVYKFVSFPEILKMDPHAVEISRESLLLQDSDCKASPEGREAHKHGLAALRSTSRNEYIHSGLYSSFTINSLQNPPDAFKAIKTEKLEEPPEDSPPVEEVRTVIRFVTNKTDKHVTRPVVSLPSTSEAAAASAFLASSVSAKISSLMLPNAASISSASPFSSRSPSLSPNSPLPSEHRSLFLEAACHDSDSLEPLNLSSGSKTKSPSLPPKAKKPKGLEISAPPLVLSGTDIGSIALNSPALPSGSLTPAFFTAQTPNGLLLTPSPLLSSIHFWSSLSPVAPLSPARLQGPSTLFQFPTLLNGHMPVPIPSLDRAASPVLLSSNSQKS
As to conditions: protein: recombinant; tags: N-terminal GST; dsDNA, one strand shown. The essentials:
as §1

Test [7] concerns the target T5, FEV (Homo sapiens, UniProt Q99581 1-238).
T5 sequence: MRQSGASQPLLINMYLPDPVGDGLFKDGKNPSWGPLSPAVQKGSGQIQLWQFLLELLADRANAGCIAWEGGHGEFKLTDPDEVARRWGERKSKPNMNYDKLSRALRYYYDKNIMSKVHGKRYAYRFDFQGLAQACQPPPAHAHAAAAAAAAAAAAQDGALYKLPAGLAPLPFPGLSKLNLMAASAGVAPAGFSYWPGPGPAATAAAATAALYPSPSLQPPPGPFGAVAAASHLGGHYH
As to conditions: protein: recombinant; tags: N-terminal GST; dsDNA, one strand shown. In a few lines:
as §1

Test [8] addresses ETV5 (Homo sapiens, UniProt P41161 1-510). As to conditions: protein: recombinant; tags: N-terminal GST; dsDNA, one strand shown. The essentials: as §1
Test [9] addresses HSF1 (Homo sapiens, UniProt Q00613 1-529). As to conditions: protein: recombinant; tags: N-terminal GST; chain copies: 3; dsDNA, one strand shown. The essentials:
as §1

Test [10] deals with T6, SPIC (Homo sapiens, UniProt Q8N5J4 1-248).
T6 sequence: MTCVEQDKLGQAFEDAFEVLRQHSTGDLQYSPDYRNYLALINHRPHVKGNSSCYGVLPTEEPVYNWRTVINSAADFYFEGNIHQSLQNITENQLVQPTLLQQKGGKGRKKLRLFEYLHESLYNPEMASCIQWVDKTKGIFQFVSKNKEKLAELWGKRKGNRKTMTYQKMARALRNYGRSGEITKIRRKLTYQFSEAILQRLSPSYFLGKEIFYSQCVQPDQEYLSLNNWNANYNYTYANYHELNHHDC
As to conditions: protein: recombinant; tags: N-terminal GST; dsDNA, one strand shown. The essentials:
as §1

Test [11] addresses T7, ELK4 (Homo sapiens, UniProt P28324-2 1-405).
T7 sequence: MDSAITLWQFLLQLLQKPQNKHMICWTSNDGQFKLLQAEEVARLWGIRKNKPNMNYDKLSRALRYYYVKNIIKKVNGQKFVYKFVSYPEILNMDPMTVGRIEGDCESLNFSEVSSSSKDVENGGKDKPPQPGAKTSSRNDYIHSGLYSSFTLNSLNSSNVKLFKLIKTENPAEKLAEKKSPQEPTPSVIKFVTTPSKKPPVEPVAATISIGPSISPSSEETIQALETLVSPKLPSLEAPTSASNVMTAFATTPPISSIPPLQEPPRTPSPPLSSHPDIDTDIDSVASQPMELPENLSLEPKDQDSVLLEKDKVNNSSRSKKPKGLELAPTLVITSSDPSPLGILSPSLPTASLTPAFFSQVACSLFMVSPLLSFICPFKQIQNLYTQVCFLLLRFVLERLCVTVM
As to conditions: protein: recombinant; tags: N-terminal GST; dsDNA, one strand shown. The essentials: as §1

Test [12] concerns the target T8, ETV2 (Homo sapiens, UniProt O00321 1-342).
T8 sequence: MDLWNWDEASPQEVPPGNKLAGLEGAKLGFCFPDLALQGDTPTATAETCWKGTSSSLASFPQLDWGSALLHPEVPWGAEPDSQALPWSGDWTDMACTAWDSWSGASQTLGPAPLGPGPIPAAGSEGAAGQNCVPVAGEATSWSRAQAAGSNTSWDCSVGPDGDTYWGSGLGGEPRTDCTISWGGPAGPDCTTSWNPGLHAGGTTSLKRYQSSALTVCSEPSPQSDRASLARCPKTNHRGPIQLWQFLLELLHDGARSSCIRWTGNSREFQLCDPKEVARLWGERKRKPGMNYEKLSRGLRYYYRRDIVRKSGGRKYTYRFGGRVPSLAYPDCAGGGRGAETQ
As to conditions: protein: recombinant; tags: N-terminal GST; dsDNA, one strand shown. In a few lines: as §1

Test [13] has as its target T9, ELF3 (Homo sapiens, UniProt P78545 1-371).
T9 sequence: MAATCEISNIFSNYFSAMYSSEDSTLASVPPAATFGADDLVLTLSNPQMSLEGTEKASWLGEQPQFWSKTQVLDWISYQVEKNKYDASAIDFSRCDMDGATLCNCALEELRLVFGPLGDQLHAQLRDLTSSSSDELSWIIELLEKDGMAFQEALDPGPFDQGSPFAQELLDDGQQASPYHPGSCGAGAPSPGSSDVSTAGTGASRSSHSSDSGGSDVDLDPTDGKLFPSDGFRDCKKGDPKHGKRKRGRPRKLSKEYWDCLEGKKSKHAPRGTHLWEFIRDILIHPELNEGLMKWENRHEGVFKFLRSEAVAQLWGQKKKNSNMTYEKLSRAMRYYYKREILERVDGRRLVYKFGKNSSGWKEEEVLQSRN
As to conditions: protein: recombinant; tags: N-terminal GST; dsDNA, one strand shown. The essentials:
as §1

For test [14], the target named is CRX (Homo sapiens, UniProt O43186 1-299). As to conditions: protein: recombinant; tags: N-terminal GST; dsDNA, one strand shown. The essentials:
as §1

Sequence of ELF1 (P32519 whole entry): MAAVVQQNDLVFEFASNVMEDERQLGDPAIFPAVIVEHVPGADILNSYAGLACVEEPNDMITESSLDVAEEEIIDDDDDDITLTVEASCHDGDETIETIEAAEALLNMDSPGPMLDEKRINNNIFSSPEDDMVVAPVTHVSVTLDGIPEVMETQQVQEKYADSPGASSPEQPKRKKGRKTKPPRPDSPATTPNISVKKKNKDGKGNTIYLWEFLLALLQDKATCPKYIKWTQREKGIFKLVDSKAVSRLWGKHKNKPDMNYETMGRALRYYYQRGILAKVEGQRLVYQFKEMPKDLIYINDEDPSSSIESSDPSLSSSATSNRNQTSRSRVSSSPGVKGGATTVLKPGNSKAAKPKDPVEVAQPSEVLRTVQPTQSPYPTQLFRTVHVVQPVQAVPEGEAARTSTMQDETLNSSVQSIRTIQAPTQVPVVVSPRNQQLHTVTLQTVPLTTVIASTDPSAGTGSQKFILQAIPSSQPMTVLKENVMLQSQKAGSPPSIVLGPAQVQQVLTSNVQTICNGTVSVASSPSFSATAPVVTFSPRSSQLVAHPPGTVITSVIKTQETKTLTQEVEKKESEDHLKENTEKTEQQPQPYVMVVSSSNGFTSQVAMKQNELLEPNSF
Sequence of CRX (O43186 whole entry): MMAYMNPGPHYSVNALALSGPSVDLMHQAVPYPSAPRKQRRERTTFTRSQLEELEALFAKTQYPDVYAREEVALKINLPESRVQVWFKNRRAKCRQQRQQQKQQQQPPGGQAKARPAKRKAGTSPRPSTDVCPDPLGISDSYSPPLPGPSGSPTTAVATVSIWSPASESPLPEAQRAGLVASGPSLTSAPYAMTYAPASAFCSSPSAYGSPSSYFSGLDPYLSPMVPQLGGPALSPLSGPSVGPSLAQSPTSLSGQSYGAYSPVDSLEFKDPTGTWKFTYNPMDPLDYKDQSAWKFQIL
Sequence of ETV5 (P41161 whole entry): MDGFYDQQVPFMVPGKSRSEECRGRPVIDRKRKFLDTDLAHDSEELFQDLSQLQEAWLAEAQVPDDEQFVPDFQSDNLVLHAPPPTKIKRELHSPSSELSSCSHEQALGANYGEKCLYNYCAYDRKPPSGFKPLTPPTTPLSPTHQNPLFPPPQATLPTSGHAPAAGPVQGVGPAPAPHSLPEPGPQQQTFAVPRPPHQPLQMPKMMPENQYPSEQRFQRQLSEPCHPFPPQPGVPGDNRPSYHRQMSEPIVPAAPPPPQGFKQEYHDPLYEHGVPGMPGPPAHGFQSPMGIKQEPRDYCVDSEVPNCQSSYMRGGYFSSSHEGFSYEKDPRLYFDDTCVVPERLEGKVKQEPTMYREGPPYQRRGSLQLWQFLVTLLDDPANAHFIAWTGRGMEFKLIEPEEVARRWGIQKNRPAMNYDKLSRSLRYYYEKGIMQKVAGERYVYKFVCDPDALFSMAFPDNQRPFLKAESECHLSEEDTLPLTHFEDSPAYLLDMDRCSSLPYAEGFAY
Sequence of HSF1 (Q00613 whole entry): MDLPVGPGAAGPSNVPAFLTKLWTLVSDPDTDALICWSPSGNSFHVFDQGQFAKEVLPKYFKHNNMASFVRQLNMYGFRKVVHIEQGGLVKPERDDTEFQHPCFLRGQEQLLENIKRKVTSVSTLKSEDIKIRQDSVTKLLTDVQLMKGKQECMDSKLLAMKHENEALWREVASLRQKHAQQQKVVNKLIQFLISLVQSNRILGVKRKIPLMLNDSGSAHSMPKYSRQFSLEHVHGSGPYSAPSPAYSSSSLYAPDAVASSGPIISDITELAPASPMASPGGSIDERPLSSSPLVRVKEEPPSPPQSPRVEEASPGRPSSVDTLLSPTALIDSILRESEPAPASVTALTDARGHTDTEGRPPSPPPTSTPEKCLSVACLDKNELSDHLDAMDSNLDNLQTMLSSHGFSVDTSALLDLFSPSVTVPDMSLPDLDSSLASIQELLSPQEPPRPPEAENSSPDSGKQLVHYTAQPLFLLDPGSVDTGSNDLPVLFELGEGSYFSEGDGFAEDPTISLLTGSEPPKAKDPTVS
Sequence of SPIB (Q01892 whole entry): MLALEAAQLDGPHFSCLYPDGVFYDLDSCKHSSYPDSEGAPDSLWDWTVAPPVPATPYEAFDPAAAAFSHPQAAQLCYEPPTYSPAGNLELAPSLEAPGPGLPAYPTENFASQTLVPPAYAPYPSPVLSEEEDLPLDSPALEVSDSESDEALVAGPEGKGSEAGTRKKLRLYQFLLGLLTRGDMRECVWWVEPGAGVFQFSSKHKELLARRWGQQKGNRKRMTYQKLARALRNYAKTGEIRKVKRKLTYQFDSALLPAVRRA

Consider AAGGCT, for which the binding signal in test [1] is 1.03 fold enrichment (6-mer frequency, TF over GST control); in test [2], 1.12 fold enrichment (6-mer frequency, TF over GST control); in [3] it was 1.1 fold enrichment (6-mer frequency, TF over GST control); in [4], 1.02 fold enrichment (6-mer frequency, TF over GST control); in [5] it was 1.01 fold enrichment (6-mer frequency, TF over GST control); in test [6] it was 1.1 fold enrichment (6-mer frequency, TF over GST control). In addition, the binding signal in [7] was 1.05 fold enrichment (6-mer frequency, TF over GST control); in test [8], 1.01 fold enrichment (6-mer frequency, TF over GST control); in [9], 1.1 fold enrichment (6-mer frequency, TF over GST control); in test [10], 1.06 fold enrichment (6-mer frequency, TF over GST control); in test [11], 1 fold enrichment (6-mer frequency, TF over GST control); in test [12], 1.15 fold enrichment (6-mer frequency, TF over GST control). Moreover, the binding signal was 1.02 fold enrichment (6-mer frequency, TF over GST control) in test [13] and 1.43 fold enrichment (6-mer frequency, TF over GST control) in test [14].
